Assay results as given in PubChem BioAssay AID488977 (Johns Hopkins Ion Channel Center, 2010).
About 1,500 (0.48%) of roughly 310,000 compounds were called active. This is one part of a sample in which actives are shown more often than they occur.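 The calls were made as follows: active = initial fluorescence not abnormally high and integrated response B-score, plate-corrected, over 3 SD above library mean; inactive = the rest.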

The compounds below were run against High affinity choline transporter 1 (Homo sapiens) (UniProt Q9GZV3) (assay: CHT positive allosteric modulators, primary screen, cell-based, membrane potential dye, choline EC20 (AID 488977)). Conditions: CHT-expressing cells, at 10 µM, LV-AA mutant CHT in HEK293 cells; hits give high values.
Chain of High affinity choline transporter 1 (Homo sapiens) (Q9GZV3 whole entry, looked up): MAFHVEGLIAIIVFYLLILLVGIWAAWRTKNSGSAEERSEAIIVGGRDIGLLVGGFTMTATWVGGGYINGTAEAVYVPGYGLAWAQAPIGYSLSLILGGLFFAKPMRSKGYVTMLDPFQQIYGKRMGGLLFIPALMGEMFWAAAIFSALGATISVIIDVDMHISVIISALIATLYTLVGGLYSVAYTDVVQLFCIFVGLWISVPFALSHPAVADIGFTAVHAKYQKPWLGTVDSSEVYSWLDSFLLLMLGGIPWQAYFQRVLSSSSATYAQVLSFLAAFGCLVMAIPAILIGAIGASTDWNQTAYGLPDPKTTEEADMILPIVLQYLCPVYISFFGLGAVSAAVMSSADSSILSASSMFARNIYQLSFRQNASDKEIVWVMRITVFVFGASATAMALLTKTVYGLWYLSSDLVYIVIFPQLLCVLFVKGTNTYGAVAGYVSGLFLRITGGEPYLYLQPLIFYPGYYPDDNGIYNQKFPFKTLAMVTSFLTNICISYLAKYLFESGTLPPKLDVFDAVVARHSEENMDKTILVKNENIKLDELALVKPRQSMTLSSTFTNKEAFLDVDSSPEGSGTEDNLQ

Compound	B-score
c1ccc(C2c3[nH]c4ccccc4c3CCN2Cc2cccn2-c2cccnc2)nc1 (centres undefined)	inactive
CCCCN(CCCC)CC(O)Cn1c2ccccc2c(=O)c2ccccc21 (centres undefined)	8.77 (active)
Nc1ccccc1SCc1cc([N+](=O)[O-])cc2c1OCOC2	7.8 (active)
COc1ccccc1-c1nnc(-c2ccc(F)cc2)o1	inactive
COc1ccc(S(=O)(=O)N2CCCCC2)cc1NC(=O)C1CC(=O)N(c2ccc3c(c2)OCCO3)C1 (centres undefined)	inactive
Cc1ccc(/C=C2\CCn3c2nc2cc(C(=O)O)ccc2c3=O)c(C)c1	inactive
O=S(=O)(O)Oc1c[nH]c2ccccc12	inactive
Cc1cc(NC(=O)c2cnn3cccnc23)n(-c2ccccc2)n1	6.76 (active)
Cc1cccc(N2CCN(c3ccc(C(N)=O)cc3[N+](=O)[O-])CC2)c1C	inactive
CCN(CC(=O)Nc1cccc(S(=O)(=O)N2CCCCC2)c1)Cc1ccccc1	inactive
Cc1cccn2c(=O)c3cc(C(=O)N4COCC4(C)C)n(C)c3nc12	inactive
COc1cccc(OCC(=O)Nc2ccccc2C(N)=O)c1	inactive
Fc1ccccc1COc1cccc2cccnc12	inactive
CCOC(=O)c1cnc2sccn2c1=O	inactive
CCCC(=O)Nc1ccc(Cl)c(NC(=O)c2ccc(Br)o2)c1	inactive
CCN1/C(=C\c2ccc3ccccc3[n+]2CC)Sc2cc(C)ccc21	inactive
O=C(N/N=C/c1cc(Br)c(O)c([N+](=O)[O-])c1)C(O)(c1ccccc1)c1ccccc1	inactive
CC1CCC2(CC1)NC(=O)N(CC(=O)c1ccc3c(c1)OCO3)C2=O (centres undefined)	inactive
COc1ccc(-c2cc(C(=O)N/N=C/c3cccnc3)c3ccccc3n2)c(OC)c1	inactive
Cc1ccc(OCC(=O)Oc2ccccc2[N+](=O)[O-])cc1	inactive
COC(=O)c1ccc(SCc2ccccc2)nc1	inactive
O=C1c2ccccc2C(=O)c2c1cccc2N1CCN(CCO)CC1	8.6 (active)
Cc1cc(O)c(Sc2ccccc2)c(=O)o1	inactive
COc1cc2nc(N3CCN(C(=O)[C@@H]4CCCO4)CC3)nc(N)c2cc1OC	8.15 (active)
COc1ccc2sc(N(CCCN(C)C)C(=O)c3ccc(S(=O)(=O)N(C)C4CCCCC4)cc3)nc2c1	inactive
CCCCCCn1cc(C(=O)O)c(=O)c2cc(F)c(N3CCCCC3)cc21	inactive
CCOc1ccc(C2c3[nH]c4ccccc4c3CCN2Cc2cccn2-c2ncccn2)cc1 (centres undefined)	6.79 (active)
Cc1c(NC(=O)C(C)OC(=O)c2c3c(nc4ccccc24)CCC(C)C3)c(=O)n(-c2ccccc2)n1C (centres undefined)	inactive
CC(C)Oc1ccc(S(=O)(=O)N2CCOCC2)cc1NC(=O)C1CSC2(C)CCC(=O)N12 (centres undefined)	inactive
